# PubChem BioAssay AID686978 (National Center for Advancing Translational Sciences (NCATS), 2013)
# In all, about 420,000 compounds went through this assay and about 64,000 (15%) were called active. Not shown: some 27% with an inconclusive outcome. Calls come from the whole dose curve; as a rule, active = well fitted inhibition curve with a large enough effect; inconclusive = small, poorly fitted or top-dose-only effect; inactive = flat fitted curve, though single readings scatter. These entries were drawn from the full list. A call without a number means that no potency is given here. Peptide text beside a SMILES is read from it.
# Assay: qHTS for Inhibitors of human tyrosyl-DNA phosphodiesterase 1 (TDP1): qHTS in cells in absence of CPT; note: nearly all actives have a fitted effect of over 55% in size
# Details: DT40 Tdp1-/- hTDP1 cells, no CPT, ATP luminescence, 48 h; activity change, negative = growth inhibition: at 46.2 µM (top of the series)
# How it was run: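 Stably hTDP1-transfected Tdp1-null chicken DT40 cells were treated with library compounds minus camptothecin and grown for at least 48 hr at 37 °C, after which cellular ATP was quantified by luminescence.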
# Potency is the fitted concentration of half-maximal effect.
row,SMILES,Potency
1,O=C(NCc1cc(F)cc(C(F)(F)F)c1)C1CCC(=O)N(C2CCCC2)C1 (configuration not stated),inactive
2,COc1cccc(C2/C(=C(/O)c3ccc(F)cc3)C(=O)C(=O)N2CCN(C)C)c1 (configuration not stated),inactive
3,C=C[C@](C)(O)CCC1C(=C)CCC2[C@@](C)(CO)CCC[C@@]12C (some centres not stated),18.4 µM (active)
4,O=C(NCCC1=CCCCC1)c1ccc2c(c1)N(Cc1ccccc1F)C(=O)c1ccccc1S2(=O)=O,16.4 µM (active)
5,CC(=O)N1CCN(C(=O)C2(NC(=O)Nc3ccc(C)cc3)CCCCC2)CC1,inactive
6,Fc1cccc(-n2ncc3c2ncn2nc(-c4ccccc4Cl)nc32)c1,inactive
7,CC(C)CC(=O)N1CCC(O)(CS(=O)(=O)Cc2ccccc2)CC1,inactive
8,Cc1cccc(N2CCN(S(=O)(=O)c3ccc4[nH]c5c(c4c3)CCCCC5)CC2)c1C,4.61 µM (active)
9,CC(C)OCC(O)CN1CCN(C(c2ccccc2)c2ccccc2)CC1 (configuration not stated),inactive
10,CCOC(=O)c1cc(-c2sc(NC(=O)c3ccccc3)nc2C)n(Cc2ccccc2)n1,18.4 µM (active)
11,CSCCC(NS(=O)(=O)c1ccc2c(c1)oc(=O)n2C)C(=O)NCc1ccccc1 (configuration not stated),inactive
12,CCOc1ccc(CN(Cc2ccco2)C(c2cccs2)c2nnnn2C(C)(C)C)cc1 (configuration not stated),16.4 µM (active)
13,COc1cccc(CNS(=O)(=O)c2csc(C(N)=O)c2)c1,inactive
14,CSCCC(NC(=O)COc1ccccc1)C(=O)OCCOc1ccc(F)cc1 (configuration not stated),inactive
15,COC(=O)C1=C(C(=O)OC)C2(OC1c1ccc(Br)cc1)C(=O)c1ccccc1C2=O (configuration not stated),inactive
16,Cc1ccccc1CNC(=O)CCCn1nc(C)c2sc3ccccc3c2c1=O,20.6 µM (active)
17,O=C(CN(c1cccc(Cl)c1)S(=O)(=O)c1ccccc1)NN=C1CCCC1,inactive
18,CCn1ncc(C2=NOC(C(=O)N3CCN(c4ccccc4)CC3)C2)c1C (configuration not stated),inactive
19,C[C@H](CO)N1C[C@H](C)[C@H](CN(C)C(=O)Nc2ccc3c(c2)OCO3)Oc2ncc(Br)cc2C1=O,inactive
20,O=C(CSc1nnc(-c2ccc(NS(=O)(=O)c3ccccc3)cc2)o1)NCC1CCCO1 (configuration not stated),inactive
21,COCCNC(=S)N(CCc1c(C)[nH]c2ccc(C)cc12)Cc1cccnc1,inactive
22,C#CCOCCOCCOCCNc1nc(N2CCN(C(=O)Cn3cc(CCO)nn3)CC2)nc(N2CCN(C(=O)[C@H](CCCCN)n3cc(CCCC)nn3)CC2)n1,inactive
23,CC1CCc2sc(C(=O)N/N=C/C3CCCCC3)cc2C1 (configuration not stated),inactive

row,SMILES,Potency
1,CC(C[N+](C)(C)C)OC(N)=O (configuration not stated),inactive
2,COC(C)(C)[C@]12CC(O)(C(C)C)ON1[C@H]1CCCCC1N2O (some centres not stated),inactive
3,COc1cccc(CC2(CO)CCCN(Cc3nc(-c4cccs4)oc3C)C2)c1 (configuration not stated),20.6 µM (active)
4,CCCCC(O)C1=C[N+](=O)CC=C1 (configuration not stated),inactive
5,O=C(O)Cn1c(Cc2ccccc2)nc2ccccc21,inactive
6,O=C(Nc1ccc(-n2cccn2)cc1)C1CCN(Cc2ccsc2)CC1,inactive
7,COC(=O)CNC(=O)C(CCSC)NC(C)=O (configuration not stated) (HELM PEPTIDE1{[ac].[CSCCC(N[*:1])C(=O)[*:2]].G.[CO[*:1]]}$$$$V2.0),inactive
8,CCCOC(=O)c1ccc(N2C(=O)c3ccccc3C2=O)cc1,inactive
9,COc1ccc(C(=O)Oc2ccc(-c3nnco3)cc2)cc1S(=O)(=O)N1CCOCC1,inactive
10,Cc1ccc2[nH]c(=O)c(CN(C)S(=O)(=O)c3cccc4nonc34)cc2c1,inactive
11,CC(NC(=O)CCCC1CCCCC1)c1ccc(S(N)(=O)=O)cc1 (configuration not stated),inactive
12,CN(C)CCSc1nc(N)c2c3c(sc2n1)COC(C)(C)C3,inactive
13,Cc1cc(C)c(C#N)c(SCc2[nH]nc3c2C(c2ccccc2)C(C#N)=C(N)O3)n1 (configuration not stated),inactive
14,CC(CC(=O)Nc1ccccc1)n1ccnc1 (configuration not stated),inactive
15,C(=N\n1cnnc1)/c1cccnc1,inactive
16,O=C(CN1C(=O)NC2(CCOc3ccccc32)C1=O)Nc1cccc([N+](=O)[O-])c1 (configuration not stated),20.6 µM (active)
17,Cc1sc2ncnc(N3CCC(C(=O)Nc4nc5ccc(Cl)cc5s4)CC3)c2c1C,7.31 µM (active)
18,CC1CCCCC1NC(=O)CCS(=O)(=O)c1cccc2nonc12 (configuration not stated),inactive
19,O=C(COc1ccc(Cl)cc1)NCc1nnc(SCC(=O)NCC2CCCO2)o1 (configuration not stated),inactive
20,COc1ccc(-n2cnnc2SCC(=O)Nc2cccc(S(N)(=O)=O)c2)cc1,inactive
21,O=S(=O)(Nc1ccc(-n2cnnn2)cc1)c1ccc(Cl)cc1,inactive
22,CC(C)(C)NC(=O)C(c1ccncc1)N(C(=O)CNC(=O)c1ccco1)c1ccc2c(c1)OCO2 (configuration not stated),inactive
23,C[C@H]1CN([C@@H](C)CO)C(=O)CCCn2cc(nn2)CO[C@@H]1CN(C)S(=O)(=O)c1ccc(-n2cccn2)cc1,inactive

row,SMILES,Potency
1,CC(C)(C)Cc1nnc(NC(=O)c2cc(-c3ccccc3)nc3ccccc23)s1,inactive
2,CN(C)CCCNC(=S)NCc1ccc(Cl)cc1,inactive
3,CC(C)(C)n1nnnc1C(c1ccc(F)cc1)N1CCN(Cc2ccc3c(c2)OCO3)CC1 (configuration not stated),inactive
4,CCOC(=O)C1(Cc2ccc(Cl)cc2)CCN(C(=O)C2=NNC(=O)CC2)CC1,inactive
5,O=C(CN1CCCCC1)NC(=O)Nc1ccccc1F,inactive
6,Cc1cc(N/N=C/c2ccccc2F)c2ccccc2n1,inactive
7,COc1ccccc1NC(=O)CCC(=O)N1CC(C)Oc2ccc(C)cc21 (configuration not stated),16.4 µM (active)
8,Cc1nccn1-c1ccc(NC(=O)[C@H]2O[C@@H](n3ccc(=O)[nH]c3=O)[C@H](O)[C@@H]2O)cc1,inactive
9,COc1ccc(OC)c(C(=O)c2ccc(Cl)cc2)c1,inactive
10,Cc1ccc(NC(=O)CN(C)C(=O)c2ccc(Br)o2)cc1,inactive
11,COc1ccc(-c2ccc(OC(=O)NC3CCS(=O)(=O)C3)cc2)cc1 (configuration not stated),8.2 µM (active)
12,COc1ccc(CCc2nnc(CCC(=O)NCc3cnn(-c4ccccc4C)c3)o2)cc1,inactive
13,Cc1ccc2nc(-c3ccccc3)cc(C(=O)O)c2c1,inactive
14,CC(OC(=O)c1ccc(NS(=O)(=O)c2ccc3[nH]c(=O)[nH]c3c2)cc1)C(=O)Nc1cccc(Cl)c1Cl (configuration not stated),inactive
15,O=C(Nc1cccc(OCC(=O)N2CCOCC2)c1)C1CCCCC1,inactive
16,CC1(C(=O)NCc2ccccc2)CN(S(C)(=O)=O)CC(=O)N1CC(F)(F)F (configuration not stated),inactive
17,Cn1c2ccccc2c2c(C(=O)N3CCN(c4ccc(F)cc4)CC3)cn(C3CCCC3)c(=O)c21,23.1 µM (active)
18,c1ccc(-c2cn3cccnc3n2)cc1,inactive
19,Cc1ccc(CN2CCN(Cc3ccc(OCCO)cc3)CC2CCO)o1 (configuration not stated),inactive
20,COC(=O)CC(CC(=O)OC)n1cccc1,inactive
21,COc1cccc(NC(=O)CN(C)CC(=O)c2c(N)n(Cc3ccccc3)c(=O)n(C)c2=O)c1,inactive
